Hits are enriched below; roughly 21% of the tested compounds scored in any of these assays.
IL1B secr inh = blocks inflammasome-driven IL-1 beta release; hit rate 4.7% among 360,000; THP-1 LPS/ATP IL-1B secretion, AlphaLISA, 16 h; active compounds read low; AID 743279; activity change, % at 57.5 µM; in the data active means activity change below about -50%; inconclusive means mostly about -30% to -49%
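Secreted IL-1B measured by AlphaLISA bead assay after 16 h compound exposure of THP-1 cells; compounds (final up to 57.5 uM) added 1 h before LPS (250 ng/mL) and ATP (1.25 mM) stimulation; lower signal means less secretion.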
TDP1 cell CPT = DT40-hTDP1 cell growth loss with CPT. AID 686979. hit rate 12% among 420,000. Potency, µM (doses to about 46.2 µM), most hits filed as inhibitors. chicken DT40 Tdp1-/-;hTDP1 cells + 20 nM CPT, ATP luminescence, 48 h; further: nearly all actives have a fitted effect of over 55% in size
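Chicken DT40 Tdp1-/- cells complemented with human TDP1, 400 cells/well, exposed to compounds plus 20 nM camptothecin for at least 48 h at 37 C; viability read as ATP content by CellTiter-Glo luminescence.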
D3 antag = D3 dopamine receptor (human) antagonism; D3R cells, DiscoveRx beta-arrestin luminescence, antagonist mode; active compounds read low; AID 652054; max response, negative = inhibition, %; hit rate 2.5% among 360,000; in the data active means max response below about -50%; inconclusive means no clear call, values can overlap the other calls
Target sequence (P35462 whole entry, looked up): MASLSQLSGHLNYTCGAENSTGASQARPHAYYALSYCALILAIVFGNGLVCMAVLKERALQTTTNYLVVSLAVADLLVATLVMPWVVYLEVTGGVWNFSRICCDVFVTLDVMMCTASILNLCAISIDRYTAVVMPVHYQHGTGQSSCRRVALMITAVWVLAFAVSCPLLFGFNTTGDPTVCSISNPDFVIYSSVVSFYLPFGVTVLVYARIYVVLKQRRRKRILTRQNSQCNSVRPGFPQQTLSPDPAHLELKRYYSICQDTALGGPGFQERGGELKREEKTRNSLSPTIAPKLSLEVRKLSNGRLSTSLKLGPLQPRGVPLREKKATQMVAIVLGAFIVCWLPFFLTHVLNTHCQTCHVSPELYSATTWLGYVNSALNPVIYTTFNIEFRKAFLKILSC
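Cells plated overnight at 1500 cells/well, then exposed to library compounds with dopamine controls for 90 minutes at 37 degrees C. DiscoveRx reagent added for 30–60 minutes at room temperature; luminescence read, quantitative HTS format.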
ClpP mod = qHTS Assay for Activators of ClpP | ATP-dependent Clp protease proteolytic subunit (Bacillus subtilis (strain 168)), P80244 | purified B. subtilis ClpP, FRET peptide cleavage, 20 min | Potency, µM (series often up to 57.5 µM) | hit rate 1.9% among 340,000; active means well fitted falling curve with a large enough effect; inconclusive means small, poorly fitted or top-dose-only effect; inactive means no such curve, though single readings can be large or run the other way; further: the source files actives as falling curves though it sought activators and does not explain the sign; nearly all actives have a fitted effect of over 65% in size
Target sequence (P80244 whole entry, looked up): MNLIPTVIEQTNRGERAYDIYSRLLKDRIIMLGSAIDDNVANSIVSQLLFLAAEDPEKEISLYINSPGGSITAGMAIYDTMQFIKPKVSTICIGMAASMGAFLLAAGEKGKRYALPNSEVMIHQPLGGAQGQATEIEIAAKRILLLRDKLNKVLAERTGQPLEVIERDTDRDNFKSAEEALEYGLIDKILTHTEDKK
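Buffer: 100 mM Tris/HCl pH8, 100 mM KCl, 0.05% low protease BSA, 2.5% glycerol, 0.01% Tween-20. ClpP 10 microg/mL final; 20 min RT; delta FRET normalized to ADEP and DMSO controls.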
TDP1 cell noCPT = qHTS for Inhibitors of human tyrosyl-DNA phosphodiesterase 1 (TDP1): qHTS in cells in absence of CPT. DT40 Tdp1-/- hTDP1 cells, no CPT, ATP luminescence, 48 h. Potency, µM (highest dose often 46.2 µM), hits mostly inhibitors. hit rate 15% among 420,000. AID 686978, 2013; further: nearly all actives have a fitted effect of over 55% in size
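Growth kinetics read by CellTiter-Glo luminescence after ≥48 hr at 37 °C. Cells: DT40 Tdp1-/- stably carrying human TDP1, 400 per well, compound exposure in the absence of CPT (DMSO vehicle).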
D3 ag = D3 dopamine receptor (human) agonism; P35462; D3R DiscoveRx beta-arrestin cells, luminescence, 90 min; max activation, %; hit rate 0.58% among 410,000; AID 652048; in the data active means max activation above about 30%
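Cells at 1500/well, incubated overnight, then treated with pinned compounds (dopamine as control) for 90 min at 37 degrees C. DiscoveRx reagent added for 30 - 60 minutes at room temperature; luminescence read.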
Each line names hits and unclear results; the compound was inactive in the other large screens. Unless noted, the call rests on the fitted dose curve; in most records, active means well fitted inhibition curve with a large enough effect; inconclusive means small, poorly fitted or top-dose-only effect; inactive means flat fitted curve, though single readings scatter.

O=C(Nc1ccc(CN2CCOCC2)cc1)c1ccc(Cl)cc1Cl	none
Cc1ccc(C(=O)c2c[nH]c(C(=O)NCCCN3CCOCC3)c2)cc1	none
Cc1cccnc1C(NC(=O)C1CCN(Cc2ccc(Cl)cc2)CC1)c1ccccc1 (stereo unspecified)	IL1B secr inh inconclusive, TDP1 cell CPT 16.4µM, D3 antag -102.4, TDP1 cell noCPT 16.4µM
O=[N+]([O-])c1ccccc1/C=C/C=N/Nc1ccc(S(=O)(=O)Nc2ccc(Cl)cc2)cc1[N+](=O)[O-]	TDP1 cell CPT 16µM, D3 antag inconclusive, TDP1 cell noCPT 18µM
CC(C)(C)c1ccc(-c2nc(-c3ccncc3)no2)cc1	TDP1 cell CPT inconclusive, TDP1 cell noCPT 16µM
CCOC(=O)CN(C(=O)COc1nc(-c2ccccc2)cc(C)c1C#N)c1ccccc1	TDP1 cell noCPT inconclusive (no result: ClpP mod)
CCOc1c(Cl)cc(/C=N/NC(N)=S)cc1OC	TDP1 cell CPT inconclusive, TDP1 cell noCPT 23µM (no result: ClpP mod)
COc1cccc(NC(=O)C2CCCN(c3ncnc4onc(C)c34)C2)c1 (stereo unspecified)	TDP1 cell CPT 20.6µM, TDP1 cell noCPT 20.6µM (no result: IL1B secr inh, D3 antag)
COc1ccc(Br)cc1CNC(=O)CSc1n[nH]c(-c2ccccc2)n1	TDP1 cell CPT 13µM, TDP1 cell noCPT 21µM (no result: IL1B secr inh, D3 antag)
COc1ccc(S(=O)(=O)NC(C)(C)CO)cc1-c1nnc2c3ccccc3c(C)nn12	none (no result: IL1B secr inh, D3 antag)
CC1CCN(S(=O)(=O)c2cn(CC(=O)N3CCN(c4cccc(C(F)(F)F)c4)CC3)cn2)CC1	TDP1 cell CPT 15µM, TDP1 cell noCPT inconclusive
CCCCCNC(=O)C(c1ccc(OC)cc1)n1c(=O)c(-c2ccco2)nc2ccccc21 (stereo unspecified)	TDP1 cell CPT 16µM, TDP1 cell noCPT 12µM
Cc1ccc(-c2cc(C(=O)N/N=C/c3c(C)nn(C)c3C)c3ccccc3n2)cc1C	IL1B secr inh -50.7, TDP1 cell CPT 11.6µM, TDP1 cell noCPT 10.3µM
Cc1ccc(CS(=O)(=O)Cc2ccc(C(=O)NCc3cccs3)o2)cc1	TDP1 cell CPT 18.4µM
C1=C\CCC2(OCCO2)C2(CC/1)OCCO2	none
O=C(C1CCCN(S(=O)(=O)c2cnc[nH]2)C1)N1CCN(c2ccc(Cl)cc2)CC1 (stereo unspecified)	TDP1 cell CPT 13µM, TDP1 cell noCPT 18µM
CCOc1cccc2sc(N(CCCN(C)C)C(=O)c3ccc(C(=O)c4ccccc4)cc3)nc12	IL1B secr inh -88, TDP1 cell CPT inconclusive
COc1ccc(CCNc2oc(COc3ccccc3)nc2C#N)cc1	TDP1 cell CPT inconclusive, TDP1 cell noCPT inconclusive
O=C(N/N=C/c1ccc(O)cc1)NC12CC3CC(CC(C3)C1)C2	IL1B secr inh -74
O=C(C[C@H]1C(=O)N(Cc2ccccc2)C[C@@H]1Cc1ccccc1)Nc1ccccc1	TDP1 cell CPT 13µM, TDP1 cell noCPT 11µM
COc1ccccc1C(=O)N1CCN(C(=O)[C@H]2O[C@@H](n3cnc4c(N)ncnc43)[C@H](O)[C@@H]2O)CC1	none
O=C(C[n+]1ccccc1)N/N=C/c1cc(Br)ccc1O	D3 antag -88.8
CC1(C(=O)Nc2cnc3ccccc3c2)CCN1Cc1ccc(-c2ccccc2)o1 (stereo unspecified)	TDP1 cell CPT inconclusive, TDP1 cell noCPT 16µM
O=C1C2=C(Nc3ccccc3SC2c2ccccc2C(F)(F)F)c2ccccc21 (stereo unspecified)	TDP1 cell CPT 5.8µM, TDP1 cell noCPT 3.3µM (no result: IL1B secr inh, D3 antag)
Cc1ccc2nc(N(CCCN(C)C)C(=O)CS(=O)(=O)c3ccccc3)sc2c1	D3 antag inconclusive
CCOC(=O)c1cnc2ccc(OC)cc2c1NCCN1CCOCC1	TDP1 cell noCPT inconclusive
COc1cccc(C(=O)OCCN2CCCCC2)c1	D3 antag inconclusive
Fc1ccccc1N1CCN(CCCNc2ccc3nncn3n2)CC1	D3 antag -61, D3 ag 46
Cn1nnnc1SCCCNCc1cc(Cl)ccc1OCc1ccc(F)cc1	TDP1 cell CPT inconclusive, TDP1 cell noCPT inconclusive (no result: IL1B secr inh, D3 antag)
CC(C)CNc1ncnc2c1ncn2[C@H]1CN(CCc2ccccc2)C[C@@H](CO)O1	IL1B secr inh -71
COc1cc(NC(=O)CN(C)S(=O)(=O)c2ccc3c(c2)CCC(=O)N3)cc(OC)c1	none
Cc1ccc(C)c2c1[nH]c1ccccc12	none
FC(F)(F)c1ccc(NC(=S)NC2CCCCC2)cc1	IL1B secr inh -100, TDP1 cell CPT inconclusive, TDP1 cell noCPT 18µM (no result: ClpP mod)
COCCn1c(=O)c(-c2cccc(C#N)c2)nc2cnc(N(C)C)nc21	none (no result: IL1B secr inh, D3 antag, ClpP mod, D3 ag)
N=c1c(C(=O)NCCN2CCOCC2)cc2c(=O)n3ccccc3nc2n1Cc1ccc(F)cc1	IL1B secr inh inconclusive, TDP1 cell CPT inconclusive
CCOc1ccc(NC(=O)c2ccc3c(=O)n4nc(Nc5ccccc5C)sc4nc3c2)cc1	TDP1 cell CPT inconclusive, TDP1 cell noCPT 6.5µM (no result: IL1B secr inh, D3 antag)
CCc1nnc(SCC(=O)N2CCCC(N3CCN(c4ccccc4C)CC3)C2)o1 (stereo unspecified)	TDP1 cell CPT inconclusive, TDP1 cell noCPT inconclusive
O=C1c2ccc3c4c(ccc(c24)C(=O)N1c1cccc(O)c1)C(=O)N(c1cccc(O)c1)C3=O	TDP1 cell CPT 4.11µM, D3 antag -82.4, TDP1 cell noCPT 6.51µM
COC(=O)c1ccc2nc(-c3ccc(OC)c(OC)c3)c(Cc3ccc(C)cc3)n2c1	TDP1 cell CPT inconclusive, TDP1 cell noCPT 20.6µM
CCOc1ccc(S(=O)(=O)N2CCCCC2)cc1NC(=O)CN1C(=O)NC(CC)(c2ccccc2)C1=O (stereo unspecified)	TDP1 cell CPT inconclusive, TDP1 cell noCPT inconclusive
CCOC(=O)c1ccc(NC2=CC(=O)C(=O)c3ccccc32)cc1	TDP1 cell CPT 23µM, TDP1 cell noCPT 23µM
COC(=O)C1=C(C(=O)OC)[C@@H]2Nc3ccccc3[C@@]23C[C@@H](C(=O)OC)N(C(=O)C2CCC2)C3=N1	none
Cc1nc2ccccc2c2oc(C(=O)NCC3COc4ccccc4O3)cc12 (stereo unspecified)	TDP1 cell CPT 21µM, TDP1 cell noCPT 12µM
CCN(CC)CCNC(=O)C1c2cc(OC)c(OC)cc2C(=O)N2CCc3ccccc3C12 (stereo unspecified)	none
CCOc1ccc(CCNC(=O)COC(=O)/C=C/c2ccccc2OC)cc1OCC	TDP1 cell CPT inconclusive, TDP1 cell noCPT inconclusive
CCOc1ccccc1N(CC(=O)NC1CCCCC1)S(=O)(=O)c1ccc(C)cc1	TDP1 cell CPT inconclusive, TDP1 cell noCPT 21µM (no result: ClpP mod)
O=C1CC(c2ccccc2)CC(O)=C1C=NCc1ccccc1Cl (stereo unspecified)	TDP1 cell CPT 2.3µM, D3 antag -92, TDP1 cell noCPT 2.3µM
Cc1nc2nncn2c(N2CCN(c3ccccc3)CC2)c1C	TDP1 cell CPT inconclusive, TDP1 cell noCPT inconclusive (no result: IL1B secr inh, D3 antag)
COC(=O)Nc1ccc(SCC(=O)c2ccccc2)cc1	none (no result: ClpP mod)
COCCN1C(=O)CCC1(C)C(=O)Nc1ccc2ccccc2c1 (stereo unspecified)	none
